± gives the standard deviation of the averaged measurements.
Legend:
Experiment in all cases: cell viability (% of vehicle); higher = less cytotoxic
Conditions in all cases: 10 µM; 72 h
HCI01 = tested on: HCI01 (cells of a triple-negative basal-like breast cancer xenograft)
HCI03 = tested on: HCI03 (cells of an ER-positive luminal breast cancer xenograft)
HCI09 = tested on: HCI09 (cells of a triple-negative luminal androgen receptor type breast cancer xenograft)
HCI11 = tested on: HCI11 (cells of an ER-positive luminal breast cancer xenograft)
HCI13 = tested on: HCI13 (cells of an ER-positive luminal breast cancer xenograft)
HCI16 = tested on: HCI16 (cells of a triple-negative basal-like breast cancer xenograft)
UCD52 = tested on: UCD52 (cells of a triple-negative basal-like breast cancer xenograft)
WHIM2 = tested on: WHIM2 (cells of a triple-negative basal-like breast cancer xenograft)
WHIM30 = tested on: WHIM30 (cells of a triple-negative basal-like breast cancer xenograft)
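Note: PDX cells carrying CMV promoter-driven luciferase, viability read as total photon flux per second by IVIS imaging following D-luciferin, vehicle control 0.1% DMSO.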

CCCCCCOC(=O)N=C(N)c1ccc(NCc2nc3cc(C(=O)N(CCC(=O)OCC)c4ccccn4)ccc3n2C)cc1.CS(=O)(=O)O [Dabigatran etexilate mesylate]
cell viability (HCI01): 98.8 ± 8.5 | cell viability (HCI03): 126 | cell viability (HCI09): 81.5 ± 8.2 | cell viability (HCI11): 99.4 | cell viability (HCI13): 106 ± 23 | cell viability (HCI16): 94.6 | cell viability (UCD52): 98.4 ± 9 | cell viability (WHIM2): 63.2 ± 3.8 | cell viability (WHIM30): 104 ± 5.8

CC(=O)N1CCN(c2ccc(OCC3COC(Cn4ccnc4)(c4ccc(Cl)cc4Cl)O3)cc2)CC1 (stereo unspecified) [Ketoconazole]
cell viability (HCI01): 188 ± 14 | cell viability (HCI03): 143 | cell viability (HCI09): 36.4 ± 2.8 | cell viability (HCI11): 102 | cell viability (HCI13): 76 ± 1.8 | cell viability (HCI16): 122 | cell viability (UCD52): 55.8 ± 5.3 | cell viability (WHIM2): 172 ± 25 | cell viability (WHIM30): 122 ± 10

NC(=O)C(CCC(F)(F)F)N(Cc1ccc(-c2ncon2)cc1F)S(=O)(=O)c1ccc(Cl)cc1 (stereo unspecified)
cell viability (HCI01): 96 ± 23 | cell viability (HCI03): 142 | cell viability (HCI09): 67.5 ± 2.2 | cell viability (HCI11): 75.5 | cell viability (HCI13): 102 ± 16 | cell viability (HCI16): 96.7 | cell viability (UCD52): 81.58 ± 0.81 | cell viability (WHIM2): 107.6 ± 0.73 | cell viability (WHIM30): 124 ± 13

CCCC(C(=O)OCCN(CC)CC)(c1ccccc1)c1ccccc1.Cl [SKF 525A (hydrochloride)]
cell viability (HCI01): 103 ± 33 | cell viability (HCI03): 123 | cell viability (HCI09): 93.8 ± 1.2 | cell viability (HCI11): 66.3 | cell viability (HCI13): 103 ± 28 | cell viability (HCI16): 130 | cell viability (UCD52): 61.5 ± 5.9 | cell viability (WHIM2): 99.1 ± 11 | cell viability (WHIM30): 119.8 ± 0.2

O=C(C=Cc1ccc(O)c(O)c1)OC1CC(O)(C(=O)O)CC(O)C1O (stereo unspecified) [Chlorogenic acid]
cell viability (HCI01): 104 ± 3.3 | cell viability (HCI03): 153 | cell viability (HCI09): 119 ± 45 | cell viability (HCI11): 95.8 | cell viability (HCI13): 107 ± 6.4 | cell viability (HCI16): 116 | cell viability (UCD52): 113 ± 2.8 | cell viability (WHIM2): 101 ± 14 | cell viability (WHIM30): 77 ± 12

CC1(c2nc3c(C(N)=O)cccc3[nH]2)CCCN1 (stereo unspecified) [ABT-888 (Veliparib)]
cell viability (HCI01): 109 ± 7.5 | cell viability (HCI03): 120 | cell viability (HCI09): 108 ± 5.2 | cell viability (HCI11): 100 | cell viability (HCI13): 86.9 ± 14 | cell viability (HCI16): 91.1 | cell viability (UCD52): 94.2 ± 2 | cell viability (WHIM2): 101 ± 14 | cell viability (WHIM30): 121 ± 4.2

Cn1c(=O)c2[nH]cnc2n(C)c1=O [Theophylline]
cell viability (HCI01): 98.1 ± 19 | cell viability (HCI03): 123 | cell viability (HCI09): 94 ± 22 | cell viability (HCI11): 66.9 | cell viability (HCI13): 92.4 ± 1.1 | cell viability (HCI16): 117 | cell viability (UCD52): 103 ± 5.6 | cell viability (WHIM2): 86.5 ± 16 | cell viability (WHIM30): 95.8 ± 16

Cl.NC(N)=NC(N)=NCCc1ccccc1 [Phenformin HCl]
cell viability (HCI01): 117 ± 7.8 | cell viability (HCI03): 114 | cell viability (HCI09): 53.2 ± 5.3 | cell viability (HCI11): 110 | cell viability (HCI13): 58.8 ± 5.4 | cell viability (HCI16): 94.6 | cell viability (UCD52): 78.7 ± 3.6 | cell viability (WHIM2): 95.4 ± 15 | cell viability (WHIM30): 90.3 ± 11

CC1OC(OCC2OC(Oc3c(-c4ccc(O)c(O)c4)oc4cc(O)cc(O)c4c3=O)C(O)C(O)C2O)C(O)C(O)C1O (stereo unspecified) [Rutin]
cell viability (HCI01): 107 ± 32 | cell viability (HCI03): 128 | cell viability (HCI09): 101 ± 9.8 | cell viability (HCI11): 102 | cell viability (HCI13): 118 ± 8.5 | cell viability (HCI16): 138 | cell viability (UCD52): 103 ± 14 | cell viability (WHIM2): 122 ± 9.8 | cell viability (WHIM30): 101 ± 13

CO[C@H]1O[C@@H]2OC3(C)CC[C@H]4[C@H](C)CC[C@@H]([C@H]1C)[C@@]24OO3 [Artemether]
cell viability (HCI01): 116 ± 31 | cell viability (HCI03): 121 | cell viability (HCI09): 94.4 ± 26 | cell viability (HCI11): 102 | cell viability (HCI13): 95.8 ± 0.62 | cell viability (HCI16): 106 | cell viability (UCD52): 97.88 ± 0.13 | cell viability (WHIM2): 97.7 ± 8.3 | cell viability (WHIM30): 75.18 ± 0.081

COc1ccc2c(c1OC)C(=O)OC2C1c2c(cc3c(c2OC)OCO3)CCN1C.Cl (stereo unspecified) [Noscapine HCl]
cell viability (HCI01): 127 ± 6.7 | cell viability (HCI03): 114 | cell viability (HCI09): 127 ± 49 | cell viability (HCI11): 117 | cell viability (HCI13): 101 ± 6.3 | cell viability (HCI16): 117 | cell viability (UCD52): 93.7 ± 5 | cell viability (WHIM2): 111 ± 18 | cell viability (WHIM30): 139.5 ± 0.58

CCCCCCNC(=O)n1cc(F)c(=O)[nH]c1=O [Carmofur]
cell viability (HCI01): 110 ± 5.8 | cell viability (HCI03): 103 | cell viability (HCI09): 67.7 ± 9.4 | cell viability (HCI11): 131 | cell viability (HCI13): 80.9 ± 6.8 | cell viability (HCI16): 108 | cell viability (UCD52): 109 ± 41 | cell viability (WHIM2): 92.5 ± 38 | cell viability (WHIM30): 120 ± 17

CCn1cc(C(=O)O)c(=O)c2cc(F)c(N3CCNC(C)C3)c(F)c21.Cl (stereo unspecified) [Lomefloxacin HCl]
cell viability (HCI01): 97.5 ± 19 | cell viability (HCI03): 95.2 | cell viability (HCI09): 94.5 ± 7.8 | cell viability (HCI11): 96.1 | cell viability (HCI13): 76 ± 14 | cell viability (HCI16): 107 | cell viability (UCD52): 91.5 ± 2.9 | cell viability (WHIM2): 83.75 ± 0.15 | cell viability (WHIM30): 150 ± 10

CCc1cc(C(C)=NOCc2ccc(C3CCCCC3)c(C(F)(F)F)c2)ccc1CN1CC(C(=O)O)C1 [BAF312 (Siponimod)]
cell viability (HCI01): 97.4 ± 10 | cell viability (HCI03): 124 | cell viability (HCI09): 44.2 ± 29 | cell viability (HCI11): 72.2 | cell viability (HCI13): 75.64 ± 0.57 | cell viability (HCI16): 115 | cell viability (UCD52): 93.7 ± 1.5 | cell viability (WHIM2): 93.7 ± 17 | cell viability (WHIM30): 111 ± 9.5

Cc1cc(C)cc(OCC2CNC(=O)O2)c1 (stereo unspecified) [Metaxalone]
cell viability (HCI01): 100 ± 16 | cell viability (HCI03): 155 | cell viability (HCI09): 108.2 ± 0.2 | cell viability (HCI11): 100 | cell viability (HCI13): 120 ± 9.4 | cell viability (HCI16): 137 | cell viability (UCD52): 105 ± 6.4 | cell viability (WHIM2): 111 ± 4.7 | cell viability (WHIM30): 102 ± 3

Cn1c(=O)cc(N2CCCC(N)C2)n(Cc2cc(F)ccc2C#N)c1=O (stereo unspecified) [Trelagliptin]
cell viability (HCI01): 111 ± 7 | cell viability (HCI03): 116 | cell viability (HCI09): 112 ± 6.1 | cell viability (HCI11): 111 | cell viability (HCI13): 104 ± 1.3 | cell viability (HCI16): 95.2 | cell viability (UCD52): 96.2 ± 11 | cell viability (WHIM2): 96.8 ± 4.5 | cell viability (WHIM30): 121 ± 13

C[C@H]1COc2c(N3CCN(C)CC3)c(F)cc3c(=O)c(C(=O)O)cn1c23 [Levofloxacin]
cell viability (HCI01): 102 ± 26 | cell viability (HCI03): 109 | cell viability (HCI09): 88 ± 17 | cell viability (HCI11): 89.6 | cell viability (HCI13): 124 ± 50 | cell viability (HCI16): 123 | cell viability (UCD52): 88.7 ± 1.4 | cell viability (WHIM2): 104 ± 12 | cell viability (WHIM30): 132 ± 2.4

COc1ccc(C(=O)CC(=O)c2ccc(C(C)(C)C)cc2)cc1 [Avobenzone]
cell viability (HCI01): 74.2 ± 40 | cell viability (HCI03): 126 | cell viability (HCI09): 74.1 ± 8.4 | cell viability (HCI11): 83.5 | cell viability (HCI13): 76.7 ± 5.2 | cell viability (HCI16): 119 | cell viability (UCD52): 71 ± 1.6 | cell viability (WHIM2): 106 ± 37 | cell viability (WHIM30): 141 ± 12

Cl.O=C1OC(CN2CCOCC2)CN1N=Cc1ccc([N+](=O)[O-])o1 (stereo unspecified) [Furaltadone HCl]
cell viability (HCI01): 75.8 ± 23 | cell viability (HCI03): 153 | cell viability (HCI09): 46.7 ± 22 | cell viability (HCI11): 63.7 | cell viability (HCI13): 94.2 ± 14 | cell viability (HCI16): 97 | cell viability (UCD52): 135 ± 13 | cell viability (WHIM2): 42.7 ± 10 | cell viability (WHIM30): 96 ± 4.8

— the supplement of paper PMC6992640
